Data: PubChem BioAssay (Tox21)
A number with no mark means an inactive call. Results filed as inconclusive are left out. A call without a number means that no potency is given here. The source made the active and inactive calls. Unless noted, calls come from the whole dose curve; as a rule, active = well fitted curve in the direction sought with a large enough effect in the repeat runs; inconclusive = weak or mixed curves; inactive = flat fitted curve, though single readings scatter.

Columns and labels:
[1] = qHTS assay to test for compound auto fluorescence at 535 nm (green) in HEK293 cells (AID 720680)
[2] = qHTS assay to test for compound auto fluorescence at 460 nm (blue) in HEK293 cell free culture (AID 720681)
Summary of the method: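 Compounds were added to cell-free DMEM with 10% FBS and fluorescence read directly. The blue channel used 405 nm excitation and 460 nm emission, with triamterene as the reference fluorophore.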

[3] = qHTS assay to test for compound auto fluorescence at 535 nm (green) in HEK293 cell free culture (AID 720682)
Summary of the method: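 Compounds were pin-transferred into cell-free DMEM with 10% FBS, and green fluorescence was read at excitation 485 nm and emission 535 nm. Intensities were expressed as fluorescein-equivalent values.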

[4] = qHTS assay to test for compound auto fluorescence at 590 nm (red) in HEK293 cell free culture (AID 720683)
Summary of the method: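 Cell-free wells of DMEM with 10% FBS received compound, and intrinsic fluorescence was read at excitation/emission 540/590 nm. Values expressed as equivalence to Rose Bengal sodium.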

[5] = qHTS assay to test for compound auto fluorescence at 590 nm (red) in HepG2 cell free culture (AID 720684)
Summary of the method: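 Compounds are added to culture medium (MEM, 10% FBS) lacking cells, then fluorescence is read at excitation 540 nm, emission 590 nm, with Rose Bengal sodium as the equivalency standard.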

[6] = qHTS assay to test for compound auto fluorescence at 460 nm (blue) in HepG2 cell free culture (AID 720685)
Summary of the method: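 Compound (23 nL) or DMSO pinned into cell-free MEM with 10% FBS; blue fluorescence read at 405/460 nm excitation/emission, expressed as auto-fluorescence equivalency to triamterene.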

[7] = qHTS assay to test for compound auto fluorescence at 535 nm (green) in HepG2 cell free culture (AID 720686)
[8] = qHTS assay to test for compound auto fluorescence at 460 nm (blue) in HepG2 cells (AID 720687)
Summary of the method: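 HepG2 cells in MEM with 10% FBS, attached overnight at 37 C, were exposed to compound or DMSO for 1 hr at 37 C, 5% CO2. Blue fluorescence was read at 405/460 nm, with triamterene as reference fluorophore.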

[9] = biological target: Glucocorticoid receptor (Homo sapiens) (UniProt P04150); assay: qHTS assay to identify small molecule agonists of the glucocorticoid receptor (GR) signaling pathway (AID 720691; active = well fitted activation curve with a large enough effect in the signal ratio in the repeat runs, not every such curve was filed as active; the % refers to the signal ratio)
Glucocorticoid receptor (Homo sapiens), sequence (P04150 whole entry, looked up): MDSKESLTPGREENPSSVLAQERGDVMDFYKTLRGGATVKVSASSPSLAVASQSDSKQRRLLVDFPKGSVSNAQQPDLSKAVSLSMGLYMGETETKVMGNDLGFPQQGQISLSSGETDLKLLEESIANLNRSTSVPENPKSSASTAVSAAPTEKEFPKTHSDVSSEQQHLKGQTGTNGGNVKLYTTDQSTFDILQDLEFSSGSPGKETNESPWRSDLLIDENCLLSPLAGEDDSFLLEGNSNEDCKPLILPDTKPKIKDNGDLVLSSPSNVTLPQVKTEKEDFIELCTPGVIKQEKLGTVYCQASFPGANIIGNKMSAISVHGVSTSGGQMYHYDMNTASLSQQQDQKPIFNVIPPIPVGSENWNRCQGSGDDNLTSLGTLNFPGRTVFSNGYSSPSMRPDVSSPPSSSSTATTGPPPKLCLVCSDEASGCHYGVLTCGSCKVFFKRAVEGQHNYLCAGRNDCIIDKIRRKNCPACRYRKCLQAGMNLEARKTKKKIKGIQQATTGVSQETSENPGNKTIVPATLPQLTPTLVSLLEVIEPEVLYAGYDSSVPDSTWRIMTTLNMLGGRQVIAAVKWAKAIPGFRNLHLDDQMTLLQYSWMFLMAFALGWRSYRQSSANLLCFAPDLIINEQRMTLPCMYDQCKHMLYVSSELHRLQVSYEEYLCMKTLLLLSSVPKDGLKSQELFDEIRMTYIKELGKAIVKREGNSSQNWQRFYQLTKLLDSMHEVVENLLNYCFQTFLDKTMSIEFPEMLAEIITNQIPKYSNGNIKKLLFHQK
Summary of the method: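 GR-bla HeLa cells carrying a GRE-driven beta-lactamase reporter, exposed to compounds for 18 h at 37 C. Reporter activation read as fluorescence after 2 h with LiveBLAzer B/G FRET substrate at room temperature.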

[10] = biological target: Glucocorticoid receptor (Homo sapiens) (UniProt P04150); assay: qHTS assay to identify small molecule antagonists of the glucocorticoid receptor (GR) signaling pathway (AID 720692; active = well fitted inhibition curve with a large enough effect in the signal ratio in the repeat runs, not every such curve was filed as active; the % refers to the signal ratio; note: potency is the fitted concentration of half-maximal effect)
Summary of the method: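 GR-bla HeLa cells carrying a GRE-driven beta-lactamase reporter received compound after 4 h plating, then dexamethasone (5 nM final). After 18 h at 37C, the FRET substrate was loaded for 2 h at room temperature and fluorescence read.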

| SMILES | outcome [1] | outcome [2] | outcome [3] | outcome [4] | outcome [5] | outcome [6] | outcome [7] | outcome [8] | outcome [9] | Potency [10] | fluorescence, % of fluorescein [1] | fluorescence, % of fluorescent control [2] | activity change [3] | fluorescence, % of fluorescent control [4] | fluorescence, % of Rose Bengal [5] | fluorescence, % of fluorescent control [6] | fluorescence, % of fluorescein control [7] | fluorescence, % of fluorescent control [8] |
| --- | --- | --- | --- | --- | --- | --- | --- | --- | --- | --- | --- | --- | --- | --- | --- | --- | --- | --- |
| COC(=O)C(Cl)C(=O)OC | inactive | inactive | inactive | inactive | inactive | inactive | inactive | inactive | inactive | inactive | – | – | – | – | – | – | – | – |
| Cc1ccccc1C(=O)Nc1cccc(OC(C)C)c1 | inactive | inactive | inactive | inactive | inactive | inactive | inactive | inactive | inactive | inactive | – | – | – | – | – | – | – | – |
| CC(C)N(C(=O)COc1nnc(C(F)(F)F)s1)c1ccc(F)cc1 | inactive | inactive | inactive | inactive | inactive | inactive | inactive | inactive | inactive | 49 µM (active) | – | – | – | – | – | – | – | – |
| CCOC(=O)COc1cc(-c2nn(C)c(OC(F)F)c2Cl)c(F)cc1Cl | inactive | inactive | inactive | inactive | inactive | inactive | inactive | inactive | inactive | inactive | – | – | – | – | – | – | – | – |
| O=C(CBr)OCc1ccccc1 | inactive | inactive | inactive | inactive | inactive | inactive | inactive | inactive | inactive | inactive | – | – | – | – | – | – | – | – |
| C=CCC1([C@H](C)CCC)C(=O)NC(=O)NC1=O | inactive | inactive | inactive | inactive | inactive | inactive | inactive | inactive | inactive | inactive | – | – | – | – | – | – | – | – |
| NCC(CC(=O)O)c1ccc(Cl)cc1 (configuration not stated) | inactive | inactive | inactive | inactive | inactive | inactive | inactive | inactive | inactive | inactive | – | – | – | – | – | – | – | – |
| BrCCCCBr | inactive | inactive | inactive | inactive | inactive | inactive | inactive | inactive | inactive | inactive | – | – | – | – | – | – | – | – |
| COCC(C)N(C(=O)CCl)c1c(C)csc1C (configuration not stated) | inactive | inactive | inactive | inactive | inactive | inactive | inactive | inactive | inactive | inactive | – | – | – | – | – | – | – | – |
| COC1=CC(=O)O[C@@H](CCc2ccccc2)C1 | inactive | inactive | inactive | inactive | inactive | inactive | inactive | inactive | inactive | inactive | – | – | – | – | – | – | – | – |
| CC(C)(Cl)[N+](=O)[O-] | inactive | inactive | inactive | inactive | inactive | inactive | inactive | inactive | inactive | inactive | – | – | – | – | – | – | – | – |
| CC(=O)NC1CCSC1=O (configuration not stated) | inactive | inactive | inactive | inactive | inactive | inactive | inactive | inactive | inactive | inactive | – | – | – | – | – | – | – | – |
| OCCCBr | inactive | inactive | inactive | inactive | inactive | inactive | inactive | inactive | inactive | inactive | – | – | – | – | – | – | – | – |
| N#Cc1ccc(Cl)cc1 | inactive | inactive | inactive | inactive | inactive | inactive | inactive | inactive | inactive | inactive | – | – | – | – | – | – | – | – |
| CCCN(CCC)c1c([N+](=O)[O-])cc(S(C)(=O)=O)cc1[N+](=O)[O-] | inactive | inactive | inactive | inactive | inactive | inactive | inactive | inactive | inactive | inactive | – | – | – | – | – | – | – | – |
| COC(N)=O | inactive | inactive | inactive | inactive | inactive | inactive | inactive | inactive | inactive | inactive | – | – | – | – | – | – | – | – |
| CC/C(=N\OC/C=C/Cl)C1=C(O)CC(C2CCOCC2)CC1=O (configuration not stated) | inactive | inactive | inactive | inactive | inactive | inactive | inactive | inactive | inactive | inactive | – | – | – | – | – | – | – | – |
| Cc1cc(=O)[nH]o1 | inactive | inactive | inactive | inactive | inactive | inactive | inactive | inactive | inactive | inactive | – | – | – | – | – | – | – | – |
| O=[N+]([O-])c1ccccc1CCl | inactive | inactive | inactive | inactive | inactive | inactive | inactive | inactive | inactive | inactive | – | – | – | – | – | – | – | – |
| C[C@@H]1CC[C@H]2[C@@H](C)C(=O)O[C@@H]3O[C@@]4(C)CC[C@@H]1[C@]32OO4 | inactive | inactive | inactive | inactive | inactive | inactive | inactive | inactive | inactive | inactive | – | – | – | – | – | – | – | – |
| O=[Se]=O | inactive | inactive | inactive | inactive | inactive | inactive | inactive | inactive | inactive | inactive | – | – | – | – | – | – | – | – |
| CCCCC(CC)COP(=O)(Oc1ccccc1)Oc1ccccc1 (configuration not stated) | inactive | inactive | inactive | inactive | inactive | inactive | inactive | inactive | – | inactive | – | – | – | – | – | – | – | – |
| CCC(COC(=O)c1cc(OC)c(OC)c(OC)c1)(c1ccccc1)N(C)C (configuration not stated) | inactive | inactive | inactive | inactive | inactive | inactive | inactive | inactive | – | inactive | – | – | – | – | – | – | – | – |
| Clc1ccc(C(OCCN2CCCCC2)c2ccccc2)cc1 (configuration not stated) | – | – | – | – | – | – | – | – | – | inactive | -0.14% [at 18.6 µM] | -0.141% [at 18.6 µM] | -0.263% [at 18.6 µM] | 0.321% [at 18.6 µM] | 0.0745% [at 18.6 µM] | 0.0001% [at 18.6 µM] | -0.0362% [at 18.6 µM] | 0.1% [at 18.6 µM] |
